Source: PubChem BioAssay (NCI)
About 83,000 compounds went through this panel and 20% of them were active in at least one assay; those are over-represented in the sample as a whole.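 Single-concentration screen, 48 h exposure, 96-well plates. Endpoint: percent growth. Below 10 = active.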 A number with no mark means an inactive call. Activity calls are given as the source filed them.

tested on: MCF7 breast; assay: NCI-60 one-dose screen, 48 h (100 = growth as untreated, 0 = no growth, -100 = all killed); conditions: 10 µM unless noted
Method: Growth inhibition of the MCF7 human tumor cell line is measured as a screen for anti-cancer activity. Cells are grown in 96 well plates and exposed to the test compound for 48 hours. Compounds are tested at a single concentration, which is 10^-5 M for most compounds. The reported endpoint is percent growth (GI% or GIPRCNT), where numbers from 0 - 100% represent growth inhibition, and numbers from -100% - 0 represent cell death. For example, a value of 40 represents 60% growth inhibition. A value of 0 means no net growth occurred over the course of the experiment. A value of -40 indicates 40% of cells at the beginning of the experiment died by the end of the experiment. A value of -100 means all cells are dead at the end of the experiment.
NCI-60 Human Tumor Cell Lines Screen was performed using the standard one-dose NCI protocol, which is described in more detail at https://dtp.cancer.gov/discovery_development/nci-60/default.htm.
Compounds with GIPRCNT values below 10 were considered active. Activity score was based on GIPRCNT using the following formula: […]
Score is 0 for GIPRCNT values of 100 or above, 50 for GIPRCNT values of 0, and 100 for GIPRCNT values of -100.

SMILES | growth
COc1ccccc1P(c1ccccc1OC)c1ccccc1OC | 95.9%
CC(C)(CCN=C(N)Nc1ccccn1)c1ccc(C(F)(F)F)cc1 | -11.2% (active)
Nn1c(SCC(=O)Nc2cc(Cl)c(Cl)cc2Cl)nnc1-c1cc(F)c(Cl)cc1Cl | 78.8%
S=c1[nH]nc(Cn2c3ccccc3c3ccncc32)o1 | 109%
C=C1C(=O)O[C@H]2[C@H]1CC/C(COC(=O)c1ccccc1)=C\CC[C@@]1(C)O[C@@H]21 | -30.7% (active)
Nc1nccc2c1ccn2-c1cccc(NC(=O)c2ccc(N3CCOCC3)c(C(F)(F)F)c2)c1 | 16%
COC(=O)c1oc2c(C(=O)/C=C/c3ccc(OC)cc3)c(OCCN3CCOCC3)ccc2c1C | 10.5%
CC(=O)n1cc(/C=C2\N=C(c3ccc(Cl)cc3)N(c3ccc(S(=O)(=O)Nc4nccs4)cc3)C2=O)c2ccccc21 | 49.8%
COc1cc([C@@H]2c3cc4c(cc3C(OC3O[C@@H]5COC(C)O[C@H]5[C@H](O)[C@H]3O)C3COC(=O)[C@@H]32)OCO4)cc(OC)c1O (stereo not given in full) | 22.4%
CCCCCCCCCCCCCCCCCCNCc1ccc(Cl)cc1 | -71.2% (active)
CCOC(=O)c1noc2c1CCc1cn(Cc3cc(OC)cc(OC)c3)cc1-2 | 94.9%
Cn1cnc([N+](=O)[O-])c1N1c2ccncc2Sc2ccncc21 | 101%
O=C(Nc1ccc(-n2cc(-c3ccncc3)c(-c3ccc(O)c(Cl)c3)n2)cc1)c1ccc(Cl)c(C(F)(F)F)c1 | 20.9%
COc1ccc2c(c1)C(=O)/C(=C/c1ccc(OCC(=O)c3ccc(Cl)cc3)cc1)O2 | 104%
CCC(C)Nc1ccc(N)cc1 (stereo not given) | 3.94% (active)
CC(C)(C)NC(C1=CC(C)(C)c2ccccc2C1=O)c1ccccc1 (stereo not given) | -63.6% (active)
COC(OC)C1(c2ccccc2)NC(=O)NC1=O (stereo not given) | 104%
COc1cc(-c2nc(SCC(=O)Nc3ccc(C(C)=O)cc3)[nH]c(=O)c2C#N)cc(OC)c1OC | 18.2%
Cc1cc(Nc2ccc(Cl)c(Cl)c2)nc(N)n1 | 84.4%
Cc1cccc(CC(=O)c2ccccc2)n1 | 92%

SMILES | growth
C#C[C@H](O)/C=C/CCCCCCC#C[C@H](O)CC[C@@H](O)C#CCCCCCC/C=C/[C@@H](O)C#C | 68.5%
c1ccc([Se]CCCN2CCN(CCC[Se]c3ccccc3)CC2)cc1 | 110%
S=C=NP1(N=C=S)=NP(N=C=S)(N=C=S)=NP(N=C=S)(N=C=S)=NP(N=C=S)(N=C=S)=N1 (stereo not given) | 91%
CN1C(=O)C2(SCC(C(=O)NCC(=O)OC(C)(C)C)N2C(=O)C2CCCCC2)c2ccccc21 (stereo not given) | 97.9%
O=C(N/N=C/c1ccccc1O)c1ccccc1O | 11.1%
c1ccc2c(c1)Oc1cccnc1-n1nccc1-2 | 98.6%
COc1cc(NC(=O)C#Cc2ccccc2)c(OC)cc1Cl | 22.6%
CCc1c(C)c2cc(-n3c(-c4ccc(OC)cc4)csc3=N)c(O)c(C)c2oc1=O | 9.39% (active)
O=C(Cn1c2ccccc2c2ccncc21)N/N=C\c1ccc2ccccc2c1 | 11.7%
COc1cccc(C2CC(c3cc(OC)c(OC)c(OC)c3)=NN2)c1 (stereo not given) | 51.5%
CCNc1cc(S(=O)(=O)O)ccc1C | 98.6%
CC(C)CNCC(O)COc1ccc(C(C)(C)c2ccc(OCC(O)CNCC(C)C)cc2)cc1 (stereo not given) | 10.3%
COc1ccc(-c2nnc(SCC(=O)Nc3ccc(C(=O)/C=C/c4ccc(Cl)cc4)cc3)o2)cc1OC | 57.5%
c1nc(SC2=NCCN2)c2[nH]cnc2n1 | 14%
O=C(NCCNc1nccc(-c2c(-c3cccc(O)c3)nc3sccn23)n1)c1ccc(N2CCOCC2)c(C(F)(F)F)c1 | 58.7%
O=C(Nc1cccc(-n2ccc3c(NC(=O)c4ccccc4)nccc32)c1)Nc1ccc(Cl)c(C(F)(F)F)c1 | 19.5%
COC(=O)c1ccc(NC(N)=NCC(C)(C)COc2ccc(C(F)(F)F)cc2)nc1 | 8.58% (active)
O=C(O)c1ccc2nc(-c3ccc(OCCCCCOc4ccc(-c5nc6ccc(C(=O)O)cc6[nH]5)cc4)cc3)[nH]c2c1 | 82.3%
CCCOC(=O)c1ccc([N+](=O)[O-])o1 | 94.2%
CNCCCOc1c(Br)cc(CCNC(=O)/C(Cc2ccc(OC)c(Br)c2)=N/O)cc1Br | 19%
